bovine MsrA act – bovine MsrA enzyme activators, primary screen, biochemical, absorbance, HTS. Methionine sulfoxide reductase A (Bos taurus). purified bovine MsrA, absorbance read-out. activation, % at 10.6 µM. actives 0.3% (n = 360,000). AID 602163, 2012; in the data active means activation above about 7.5%;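 further: 0% = vehicle and 100% = reference activator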
ZTA DNA inh – counter-screen for EBNA-1 inhibitors: inhibitors of Epstein-Barr virus ZTA. inhibition, % at 11 µM. ZTA-DNA binding, fluorescence polarization. P03206. actives 0.15% (n = 320,000); in the data active means inhibition above about 33%
PP5 primary – PP5 phosphatase inhibitors, primary screen, biochemical, fluorescence | Serine/threonine-protein phosphatase 5 (Homo sapiens), P53041 | purified PP5c, OMFP substrate fluorescence | inhibition, % at 6.7 µM | actives 0.18% (n = 320,000) | AID 1987, 2009;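 active means inhibition above the campaign's mean inhibition across all tested compounds plus 3 SD, cut at about 9.5% in these data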;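 further: 0% = DMSO only and 100% = 100 µM cantharidin control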
Target sequence (P53041 whole entry, looked up): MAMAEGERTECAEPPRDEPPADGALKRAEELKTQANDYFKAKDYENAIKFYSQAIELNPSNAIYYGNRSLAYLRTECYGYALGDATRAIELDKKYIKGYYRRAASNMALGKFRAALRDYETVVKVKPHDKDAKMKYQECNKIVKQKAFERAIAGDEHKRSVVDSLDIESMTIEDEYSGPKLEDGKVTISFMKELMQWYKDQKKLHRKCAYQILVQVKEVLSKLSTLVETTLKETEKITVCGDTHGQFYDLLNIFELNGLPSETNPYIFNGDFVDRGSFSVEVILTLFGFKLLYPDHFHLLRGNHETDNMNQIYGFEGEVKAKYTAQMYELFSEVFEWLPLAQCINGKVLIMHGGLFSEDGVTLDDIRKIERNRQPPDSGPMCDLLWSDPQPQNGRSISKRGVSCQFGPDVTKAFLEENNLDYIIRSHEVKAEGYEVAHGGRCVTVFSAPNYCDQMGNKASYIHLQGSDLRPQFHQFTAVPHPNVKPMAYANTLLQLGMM
PP1 inh – PP1-alpha phosphatase inhibitors, primary screen, counter-screen for PP5 inhibitor project, biochemical, fluorescence, OMFP substrate, single point; Serine/threonine-protein phosphatase PP1-alpha catalytic subunit (Homo sapiens), P62136; purified PP1alpha; inhibition, % at 6.7 µM; actives 0.9% (n = 320,000); AID 2235, 2010;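 active means inhibition above the mean inhibition of all tested compounds plus 3 SD, computed separately for each screening campaign, cut at about 15% in these data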
MsrA inhibitor – bovine MsrA enzyme inhibitors, primary screen, biochemical, absorbance, HTS; Methionine sulfoxide reductase A (Bos taurus); purified bovine MsrA, absorbance read-out; inhibition, % at 15.5 µM; actives 0.75% (n = 360,000); AID 651718, 2012; in the data active means inhibition above about 4.5%;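 further: 0% = vehicle wells with enzyme and 100% = reference inhibitor wells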
EBNA-1 inhibitor – EBNA-1 DNA-binding inhibitors, primary screen, biochemical, fluorescence polarization; inhibition, % at 14.8 µM; actives 0.34% (n = 300,000); in the data active means inhibition above about 28%
EBNA-1 confirm – EBNA-1 DNA-binding inhibitors, retest, confirmation, biochemical, fluorescence polarization, triplicate | shares compounds with EBNA-1 inhibitor | Recombinant EBNA-1 DBD, Cy5-DNA fluorescence polarization | inhibition, % at 14.8 µM | actives 35% (n = 830);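 active means mean inhibition across replicates above a set limit taken from the earlier primary screen, cut at about 28% in these data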;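 further: plate controls were EBNA-1 protein with DMSO for no effect and wells lacking EBNA-1 for full effect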
ZTA DNA inh trip – EBV Zta DNA binding inhibitors, counter-screen for EBNA-1 inhibitor project, biochemical, fluorescence polarization, triplicate; shares compounds with EBNA-1 inhibitor; Zta-ZRE DNA binding, Cy5 fluorescence polarization; inhibition, % at 11.1 µM; 830 tested, under 10 active;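 active means mean inhibition over triplicates above a set limit taken from the primary EBNA-1 screen, cut at about 37% in these data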;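 further: purified full length Zta protein with Cy5 labeled ZRE DNA probe; 0% = Zta with DMSO and 100% = wells lacking Zta protein; inhibitors lower polarization by freeing the labeled DNA probe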
Starred values were filed as active, the others as inactive; nt = no result given. Sampled rows, rich in hits. Any-hit rate of the full collection: about 2.3%.

SMILES | bovine MsrA act | ZTA DNA inh | PP5 primary | PP1 inh | MsrA inhibitor | EBNA-1 inhibitor | EBNA-1 confirm | ZTA DNA inh trip
O=C(CN1C(=O)S/C(=C\C=C\c2ccccc2)C1=O)Nc1ccc(O)cc1 | -8 | -18 | 2 | 13 | 2 | 52* | 7 | -2
CN(CC(=O)Nc1cccc2ccccc12)C(=O)c1cccc(S(=O)(=O)N(C)C)c1 | -2 | 5 | -1 | 1 | 1 | 2 | nt | nt
C=CCn1c(SCC(=O)Nc2ccccc2OC)nc2c([nH]c3ccccc32)c1=O | -3 | -6 | -1 | -4 | 0 | 40* | 5 | 4
Cc1nn(-c2ccccc2)c2sc(C(=O)OCn3nnc4ccccc4c3=O)cc12 | -6 | -23 | 1 | -1 | -2 | 35* | -3 | -4
Cc1cccc(C)c1NC(=O)c1nc(S(=O)(=O)Cc2ccccc2)ncc1Cl | -4 | -11 | 2 | 0 | 1 | -2 | nt | nt
O=C(NCc1ccc(-c2nc3ccccc3s2)cc1)c1cc2ccccc2o1 | 3 | 3 | -1 | 6 | 1 | 28* | 3 | 5
COCCCNC(=O)c1ccc(Cn2c(=O)c3ccccc3n(Cc3ccccc3C)c2=O)cc1 | -3 | 15 | 0 | -2 | 1 | 8 | nt | nt
CCOc1ccc(Nc2ncnc3c2nnn3Cc2ccccc2)cc1 | -1 | -2 | 1 | 2 | -1 | 36* | 9 | -8
O=C(Cc1ccccc1)NC1(O)C(=O)c2ccccc2C1=O | -2 | 13 | 7 | -3 | -1 | 4 | nt | nt
O=C(CSC(=S)N1CCCCC1)Nc1nc(-c2ccccc2)c(-c2ccccc2)o1 | -1 | 26 | 5 | 4 | 0 | 36* | 6 | -1
CC(=O)NC(CCc1ccc(Cl)c(Cl)c1)c1cccc(O)c(=O)c1 (stereo unspecified) | -1 | nt | nt | nt | 2 | nt | nt | nt
O=C(CCCCCn1c(=S)[nH]c2ccccc2c1=O)NCc1ccc2c(c1)OCO2 | 1 | 5 | 0 | -1 | 1 | 32* | 14 | -3
O=C(NC1CCN(Cc2ccccc2)CC1)c1ccc(Cn2c(=S)[nH]c3ccc(N4CCOCC4)cc3c2=O)cc1 | -3 | 0 | 2 | 1 | 1 | -10 | nt | nt
O=C(Nc1cccc(C(F)(F)F)c1)c1csc([C@H]2C[C@H](O)[C@@H](CO)O2)n1 | -2 | nt | nt | nt | 1 | nt | nt | nt
COc1ccc2nc(NC(=O)CSc3nnc(C)s3)sc2c1 | 0 | -8 | 2 | 2 | -1 | 29* | 7 | -1
Cc1cc(NC(=O)Cc2ccccc2)ccc1NC(=O)c1cccs1 | 3 | -12 | 2 | -3 | -1 | -12 | nt | nt
Cc1cc(N/N=C/c2c(O)ccc3ccccc23)nc(-c2ccccc2O)n1 | -4 | 12 | 5 | -1 | -1 | 49* | 21 | 1
CCOc1ccc(NC(=O)CC(=O)Nc2ccc(OCC)cc2)cc1 | -2 | 0 | 1 | -4 | -1 | 42* | 4 | -4
COC(=O)c1ccc2c(=O)n(CCCCCC(=O)NCc3ccc4c(c3)OCO4)c(=O)[nH]c2c1 | -4 | 0 | -2 | -7 | 0 | 63* | 24 | -14
Cc1ccc2nc(-c3ccc(NC(=O)C(C)N4C(=O)c5ccccc5C4=O)cc3)sc2c1 (stereo unspecified) | -3 | -5 | 2 | 2 | 0 | 33* | 10 | 16
CCn1c(=O)n(CC)c2cc(N3CCCC3)c(NC(=O)c3cc(Cl)ccc3OC)cc21 | -6 | -9 | -1 | -4 | -1 | -17 | nt | nt
Cc1cc2nc[nH]c2cc1[N+](=O)[O-] | -1 | -22 | 2 | -1 | 0 | 3 | nt | nt
Cc1ccc(-n2c(C)cc(C(=O)COC(=O)c3ccc[nH]c3=O)c2C)cc1 | -2 | 17 | 0 | 12 | 0 | 17 | nt | nt
Cn1c(=O)n(C)c2cc(/C=C3/NC(=O)N(Cc4ccccc4)C3=O)ccc21 | 1 | -7 | 4 | -3 | 2 | 134* | 113* | 1
CCN(Cc1cc(OC)c(OC)c(OC)c1)S(=O)(=O)c1ccccc1Br | nt | nt | nt | nt | 0 | nt | nt | nt
SMILES | bovine MsrA act | ZTA DNA inh | PP5 primary | PP1 inh | MsrA inhibitor | EBNA-1 inhibitor | EBNA-1 confirm | ZTA DNA inh trip
Cc1cccc(N2CCN(C(=S)Nc3ccc4nc5n(c(=O)c4c3)CCCCC5)CC2)c1C | -13 | 16 | -1 | -2 | 0 | 14 | nt | nt
C/C(=N\NC(=O)c1c(Br)c(C)nn1C)c1ccc(NC(=O)c2ccoc2C)cc1 | -4 | 9 | 2 | -5 | 0 | 63* | 72* | 9
CCOC(=O)Nc1ccc2c(COC(=O)CN(C)S(=O)(=O)c3ccc(C)cc3)cc(=O)oc2c1 | -7 | 0 | -1 | -3 | -1 | 56* | 20 | 20
Cc1cccc(NC(=O)CN2C(=O)S/C(=C\c3cc(C)n(C)c3C)C2=O)c1 | -5 | 15 | -2 | 16* | 1 | 30* | 10 | -7
CCOc1ccc(Nc2nnc(SCc3nc4ccccc4c(=O)[nH]3)s2)cc1 | -2 | 12 | -1 | -2 | 1 | 38* | 52* | 24
Cc1ccc(C2=NCN(c3ccc(C(=O)O)cc3)C(=S)N2)cc1 | nt | 20 | -2 | 0 | nt | 10 | nt | nt
NS(=O)(=O)c1ccc(CCNC(=O)c2cc(-c3ccccn3)nc3ccc(Br)cc23)cc1 | -2 | -1 | 3 | 9 | 1 | 43* | 36* | 3
O=C(CC(Sc1n[nH]c(-c2ccccc2)n1)c1ccccc1)NCc1ccccc1 (stereo unspecified) | -1 | 2 | 1 | -4 | -2 | 33* | 10 | 9
O=C(CSc1n[nH]c(=O)[nH]c1=O)NC1CC1 | 0 | 27 | -4 | 0 | 3 | 59* | 4 | -1
O=C1N=C(N2CCCCC2)S/C1=C\c1cn[nH]c1-c1ccccc1 | -3 | 14 | 3 | 9 | 0 | 91* | 15 | 0
CC(=O)/C(=N\Nc1cccc(Cl)c1)Sc1nnc(-c2ccccc2)n1-c1ccccc1 | -1 | 9 | -1 | 2 | 1 | 33* | 16 | -7
COc1ccc(NC(=O)COc2ccc3c(C)cc(=O)oc3c2)cc1S(=O)(=O)N1CCCCC1 | -1 | 17 | 0 | -4 | 0 | 101* | 67* | 10
CN(C)c1ccc(NC(=O)Cn2c(=O)n(Cc3ccccc3)c(=O)c3ccccc32)cc1 | 2 | 10 | 2 | -4 | 0 | 43* | 35* | 2

Source: PubChem
